Of roughly 7,900 targets only a part is listed; those with a hit were picked by preference. About 0.6% of all pairs of compound and target were hits. A number with no mark means an inactive call.
Key:
Experiment in all cases: log2 fold change, soluble protein after heating vs DMSO (PISA); higher = thermal stabilisation; K562 cells, 10 uM, 30 min; active = over 0.2 and 3.5 SD of the protein, either way, in both replicates (recomputed)
[1] = compound: COC1=CC=C(C=C1)CN2C=CC3=C2C=C(C=C3)C(=O)NO
Method in brief: (§1)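 Soluble protein was defined as the supernatant after 21,000xg for 90 min. It came from K562 cells at 2×10^6 cells/mL given 10 μM compound for 30 min, heated in aliquots for 3 min across 48°C-58°C, pooled, and extracted in PBS with 0.5% NP-40 at 4°C, and was quantified by TMTpro 16plex LC-MS/MS with equalised channel sums. Thermal stability against control samples, from duplicates, is reported as log2 fold change.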

filanesib = compound: CON(C)C(=O)N1N=C(c2cc(F)ccc2F)S[C@@]1(CCCN)c1ccccc1 [filanesib]
Method in brief: as §1

zotarolimus = compound: CO[C@H]1C[C@@H]2CC[C@@H](C)[C@@](O)(O2)C(=O)C(=O)N2CCCC[C@H]2C(=O)O[C@H]([C@H](C)C[C@@H]2CC[C@H](n3cnnn3)[C@H](OC)C2)CC(=O)[C@H](C)/C=C(\C)[C@@H](O)[C@@H](OC)C(=O)[C@H](C)C[C@H](C)/C=C/C=C/C=C/1C [zotarolimus]
Method in brief: as §1

idasanutlin = compound: COc1cc(C(=O)O)ccc1NC(=O)[C@@H]1N[C@@H](CC(C)(C)C)[C@](C#N)(c2ccc(Cl)cc2F)[C@H]1c1cccc(Cl)c1F [idasanutlin]
Method in brief: as §1

alisertib = compound: COc1cc(Nc2ncc3c(n2)-c2ccc(Cl)cc2C(c2c(F)cccc2OC)=NC3)ccc1C(=O)O [alisertib]
Method in brief: as §1

[2] = compound: COc1cc2nc(-c3cc(F)ccc3O)nc(N[C@@H]3CNC[C@H]3C(C)(C)O)c2cc1OC
Method in brief: as §1

gefitinib = compound: COc1cc2ncnc(Nc3ccc(F)c(Cl)c3)c2cc1OCCCN1CCOCC1 [gefitinib]
Method in brief: as §1

[3] = compound: COc1cccc2cc(-c3nc([C@H]4CC[C@H](C(=O)O)CC4)n4ncnc(N)c34)[nH]c12
Method in brief: as §1

lapatinib = compound: CS(=O)(=O)CCNCc1ccc(-c2ccc3ncnc(Nc4ccc(OCc5cccc(F)c5)c(Cl)c4)c3c2)o1 [lapatinib]
Method in brief: as §1

pictilisib = compound: CS(=O)(=O)N1CCN(Cc2cc3nc(-c4cccc5[nH]ncc45)nc(N4CCOCC4)c3s2)CC1 [pictilisib]
Method in brief: as §1

Sequence of UniProt P45984 (P45984 whole entry, looked up): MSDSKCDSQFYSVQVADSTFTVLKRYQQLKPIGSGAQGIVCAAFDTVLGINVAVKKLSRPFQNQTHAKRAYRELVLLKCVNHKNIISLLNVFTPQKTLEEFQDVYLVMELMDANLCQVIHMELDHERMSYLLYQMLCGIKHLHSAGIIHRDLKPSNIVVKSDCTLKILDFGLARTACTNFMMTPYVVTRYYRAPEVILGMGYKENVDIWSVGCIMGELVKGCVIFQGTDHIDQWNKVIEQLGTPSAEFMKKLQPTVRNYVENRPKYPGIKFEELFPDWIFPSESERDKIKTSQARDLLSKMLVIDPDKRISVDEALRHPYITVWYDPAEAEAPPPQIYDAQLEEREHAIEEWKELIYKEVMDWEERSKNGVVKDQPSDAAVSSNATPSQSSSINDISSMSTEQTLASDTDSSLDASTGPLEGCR
Sequence of UniProt Q6UWB1 (Q6UWB1 whole entry, looked up): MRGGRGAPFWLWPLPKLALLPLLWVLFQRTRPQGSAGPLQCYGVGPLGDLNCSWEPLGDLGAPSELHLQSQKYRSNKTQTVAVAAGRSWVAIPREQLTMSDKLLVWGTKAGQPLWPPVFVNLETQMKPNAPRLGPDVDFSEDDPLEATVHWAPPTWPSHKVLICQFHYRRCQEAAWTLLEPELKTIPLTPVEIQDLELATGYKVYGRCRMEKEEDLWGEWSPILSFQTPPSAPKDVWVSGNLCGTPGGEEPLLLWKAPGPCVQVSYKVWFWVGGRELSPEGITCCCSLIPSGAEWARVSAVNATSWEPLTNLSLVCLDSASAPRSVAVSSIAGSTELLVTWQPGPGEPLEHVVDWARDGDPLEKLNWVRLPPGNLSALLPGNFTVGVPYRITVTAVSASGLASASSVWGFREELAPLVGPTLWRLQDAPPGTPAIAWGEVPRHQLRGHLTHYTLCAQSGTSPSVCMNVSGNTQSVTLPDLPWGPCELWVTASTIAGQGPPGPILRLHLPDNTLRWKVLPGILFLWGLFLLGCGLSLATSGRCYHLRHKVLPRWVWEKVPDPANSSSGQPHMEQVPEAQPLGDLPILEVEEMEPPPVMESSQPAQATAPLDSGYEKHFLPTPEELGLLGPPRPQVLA
Sequence of UniProt Q9H0C8 (Q9H0C8 whole entry, looked up): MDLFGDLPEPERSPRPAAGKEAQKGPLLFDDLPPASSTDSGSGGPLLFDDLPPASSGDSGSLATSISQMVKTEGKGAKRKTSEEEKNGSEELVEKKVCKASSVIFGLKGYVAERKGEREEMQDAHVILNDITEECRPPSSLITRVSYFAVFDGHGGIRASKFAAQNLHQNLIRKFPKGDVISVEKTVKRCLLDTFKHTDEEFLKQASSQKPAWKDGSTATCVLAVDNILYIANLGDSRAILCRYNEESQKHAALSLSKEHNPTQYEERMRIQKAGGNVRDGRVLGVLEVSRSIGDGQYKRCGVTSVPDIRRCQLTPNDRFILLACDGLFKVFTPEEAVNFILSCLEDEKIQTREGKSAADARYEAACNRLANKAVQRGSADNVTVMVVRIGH
Sequence of UniProt P23368 (P23368 whole entry, looked up): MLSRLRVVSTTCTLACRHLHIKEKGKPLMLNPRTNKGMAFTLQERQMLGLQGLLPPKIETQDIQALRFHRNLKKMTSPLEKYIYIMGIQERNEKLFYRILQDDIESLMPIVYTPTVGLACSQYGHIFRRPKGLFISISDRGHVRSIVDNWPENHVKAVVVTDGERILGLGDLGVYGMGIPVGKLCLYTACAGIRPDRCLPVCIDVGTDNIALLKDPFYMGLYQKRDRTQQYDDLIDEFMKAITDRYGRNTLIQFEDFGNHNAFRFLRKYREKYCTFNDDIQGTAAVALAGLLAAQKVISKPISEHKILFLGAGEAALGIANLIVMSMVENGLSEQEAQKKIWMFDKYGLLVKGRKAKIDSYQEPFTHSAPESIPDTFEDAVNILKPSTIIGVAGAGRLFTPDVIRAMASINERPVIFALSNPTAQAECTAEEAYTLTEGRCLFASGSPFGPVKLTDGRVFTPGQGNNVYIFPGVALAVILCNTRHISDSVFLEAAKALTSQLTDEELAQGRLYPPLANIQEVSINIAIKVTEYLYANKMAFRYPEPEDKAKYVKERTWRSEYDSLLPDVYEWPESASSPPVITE
Sequence of UniProt P18065 (P18065 whole entry, looked up): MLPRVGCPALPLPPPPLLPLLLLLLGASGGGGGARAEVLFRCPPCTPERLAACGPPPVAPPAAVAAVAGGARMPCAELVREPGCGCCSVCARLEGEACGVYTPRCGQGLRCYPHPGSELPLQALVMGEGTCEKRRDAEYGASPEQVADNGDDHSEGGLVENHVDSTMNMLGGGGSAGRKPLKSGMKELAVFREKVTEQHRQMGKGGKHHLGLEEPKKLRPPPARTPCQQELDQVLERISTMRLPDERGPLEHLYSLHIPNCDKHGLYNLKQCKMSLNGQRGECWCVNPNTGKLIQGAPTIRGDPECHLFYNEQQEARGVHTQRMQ
Sequence of UniProt Q9UI26 (Q9UI26 whole entry, looked up): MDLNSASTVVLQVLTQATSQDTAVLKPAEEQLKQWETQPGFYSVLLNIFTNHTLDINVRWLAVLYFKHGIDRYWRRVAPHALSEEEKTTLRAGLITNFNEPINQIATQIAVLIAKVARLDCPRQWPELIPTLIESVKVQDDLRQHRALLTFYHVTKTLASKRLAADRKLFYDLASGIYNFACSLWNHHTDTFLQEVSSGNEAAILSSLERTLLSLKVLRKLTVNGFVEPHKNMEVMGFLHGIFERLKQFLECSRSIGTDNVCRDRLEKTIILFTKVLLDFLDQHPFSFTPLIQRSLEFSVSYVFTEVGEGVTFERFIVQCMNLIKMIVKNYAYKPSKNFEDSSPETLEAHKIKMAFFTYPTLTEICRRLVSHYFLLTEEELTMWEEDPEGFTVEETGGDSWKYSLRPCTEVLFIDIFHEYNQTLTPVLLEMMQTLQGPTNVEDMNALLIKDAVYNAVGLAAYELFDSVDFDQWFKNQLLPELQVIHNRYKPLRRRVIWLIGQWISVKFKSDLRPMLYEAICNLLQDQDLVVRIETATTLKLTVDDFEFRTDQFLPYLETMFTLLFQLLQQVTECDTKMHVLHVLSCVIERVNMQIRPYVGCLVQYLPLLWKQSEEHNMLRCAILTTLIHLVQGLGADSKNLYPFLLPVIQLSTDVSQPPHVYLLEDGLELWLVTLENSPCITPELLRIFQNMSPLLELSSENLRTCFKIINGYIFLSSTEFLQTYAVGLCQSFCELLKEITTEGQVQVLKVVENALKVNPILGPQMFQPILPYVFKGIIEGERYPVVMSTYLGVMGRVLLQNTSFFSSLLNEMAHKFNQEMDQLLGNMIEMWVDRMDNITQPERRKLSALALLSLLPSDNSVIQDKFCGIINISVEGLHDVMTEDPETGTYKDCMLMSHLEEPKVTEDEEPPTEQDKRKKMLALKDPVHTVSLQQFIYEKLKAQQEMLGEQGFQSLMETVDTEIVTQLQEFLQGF
Sequence of UniProt P23276 (P23276 whole entry, looked up): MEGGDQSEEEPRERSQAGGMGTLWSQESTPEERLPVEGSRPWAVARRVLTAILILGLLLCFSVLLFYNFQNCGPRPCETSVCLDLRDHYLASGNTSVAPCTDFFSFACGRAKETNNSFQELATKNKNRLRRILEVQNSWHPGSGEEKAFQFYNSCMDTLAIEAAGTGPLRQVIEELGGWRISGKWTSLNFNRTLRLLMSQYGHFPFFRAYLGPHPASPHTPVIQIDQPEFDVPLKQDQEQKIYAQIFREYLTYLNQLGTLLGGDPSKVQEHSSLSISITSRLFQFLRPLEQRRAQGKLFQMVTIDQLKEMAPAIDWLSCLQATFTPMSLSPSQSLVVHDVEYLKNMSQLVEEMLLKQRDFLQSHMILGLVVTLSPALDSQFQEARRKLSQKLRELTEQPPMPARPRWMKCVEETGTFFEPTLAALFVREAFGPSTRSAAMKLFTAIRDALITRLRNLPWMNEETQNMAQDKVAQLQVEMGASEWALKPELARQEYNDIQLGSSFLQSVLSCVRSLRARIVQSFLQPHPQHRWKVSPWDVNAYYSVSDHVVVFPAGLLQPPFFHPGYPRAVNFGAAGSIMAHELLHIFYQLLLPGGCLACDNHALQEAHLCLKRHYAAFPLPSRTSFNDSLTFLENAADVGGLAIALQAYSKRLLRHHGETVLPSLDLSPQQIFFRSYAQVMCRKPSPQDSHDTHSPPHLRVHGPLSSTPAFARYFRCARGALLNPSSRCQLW
Sequence of UniProt Q8IW41 (Q8IW41 whole entry, looked up): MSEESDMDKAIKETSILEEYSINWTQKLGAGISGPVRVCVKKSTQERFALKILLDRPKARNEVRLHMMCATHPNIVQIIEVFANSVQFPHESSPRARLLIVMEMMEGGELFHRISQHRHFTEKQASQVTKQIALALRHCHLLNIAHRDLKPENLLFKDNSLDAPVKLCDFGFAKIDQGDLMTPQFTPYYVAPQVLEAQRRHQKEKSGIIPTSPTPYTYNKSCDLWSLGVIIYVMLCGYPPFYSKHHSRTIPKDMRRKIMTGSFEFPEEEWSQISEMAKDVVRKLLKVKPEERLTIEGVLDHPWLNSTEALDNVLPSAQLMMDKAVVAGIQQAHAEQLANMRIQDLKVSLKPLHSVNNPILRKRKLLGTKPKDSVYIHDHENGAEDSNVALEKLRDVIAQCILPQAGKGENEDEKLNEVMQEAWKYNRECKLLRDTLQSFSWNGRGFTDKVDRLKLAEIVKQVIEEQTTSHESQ
Sequence of UniProt Q13418 (Q13418 whole entry, looked up): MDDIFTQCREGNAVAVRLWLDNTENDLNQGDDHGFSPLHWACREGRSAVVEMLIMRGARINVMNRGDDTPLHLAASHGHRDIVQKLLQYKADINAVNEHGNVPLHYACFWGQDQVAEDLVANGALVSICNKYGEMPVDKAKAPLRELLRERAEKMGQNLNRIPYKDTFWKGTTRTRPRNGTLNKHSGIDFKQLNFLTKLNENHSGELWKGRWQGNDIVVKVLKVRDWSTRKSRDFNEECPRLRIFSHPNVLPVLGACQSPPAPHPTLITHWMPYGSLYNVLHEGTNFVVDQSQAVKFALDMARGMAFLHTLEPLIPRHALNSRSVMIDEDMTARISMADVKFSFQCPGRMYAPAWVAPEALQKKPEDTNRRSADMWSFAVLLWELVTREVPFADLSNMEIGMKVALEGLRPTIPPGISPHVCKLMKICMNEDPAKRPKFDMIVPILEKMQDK

| Target | log2 fold change [1] | log2 fold change (filanesib) | log2 fold change (zotarolimus) | log2 fold change (idasanutlin) | log2 fold change (alisertib) | log2 fold change [2] | log2 fold change (gefitinib) | log2 fold change [3] | log2 fold change (lapatinib) | log2 fold change (pictilisib) |
| --- | --- | --- | --- | --- | --- | --- | --- | --- | --- | --- |
| MAPKAPK2 (UniProt P49137) | 0.066 | -0.06 | -0.012 | -0.054 | -0.03 | 0.118 | 0.11 | 0.01 | -0.025 | 0.023 |
| ILF2 (UniProt Q12905) | 0.086 | 0.101 | -0.024 | 0.084 | -0.146 | 0.068 | -0.045 | -0.08 | 0.101 | -0.035 |
| MAPKAPK5 (UniProt Q8IW41) | -0.011 | -0.133 | 0.009 | -0.017 | -0.084 | 0.269 | 0 | -0.038 | 0.078 | 0.134 |
| IL27RA (UniProt Q6UWB1) | -0.02 | 0.065 | -0.11 | 0.113 | -0.29 | 0.047 | -0.169 | 0.207 | 0.043 |  |
| IGFBP2 (UniProt P18065) | 0.117 | -0.238 | -0.846 (active) | 0.439 | 0.11 | -0.056 | -0.228 | 0.363 | -0.025 | -0.252 |
| LARP7 isoform 3 (UniProt Q4G0J3) | -0.258 (active) | 0.071 | 0.082 | -0.019 | -0.007 | -0.165 | 0.001 | 0.042 | 0.082 | -0.041 |
| IGFBP4 (UniProt P22692) | -0.075 | 0.012 | -0.31 | 0.392 (active) | 0.009 | -0.024 | -0.107 | 0.179 | -0.036 | -0.022 |
| LTN1 isoform 3 (UniProt O94822) | 0 | -0.009 | 0.039 | -0.136 | 0.01 | 0.04 | -0.04 | -0.108 | -0.029 | -0.157 |
| LRPPRC (UniProt P42704) | 0.303 | -0.788 | -0.02 | 0 | 0.207 | -0.638 | -0.189 | 0.119 | -0.091 | -0.119 |
| IPO11 isoform 2 (UniProt Q9UI26) | 0.036 | -0.045 | 0.002 | -0.087 | -0.023 | -0.006 | -0.049 | 0.04 | 0.005 | 0.028 |
| MAP2K1 (UniProt Q02750) | 0.022 | -0.05 | -0.007 | -0.047 | -0.048 | 0.02 | -0.011 | 0.029 | -0.045 | 0.04 |
| ILK (UniProt Q13418) | -0.444 (active) | 0.023 | -0.052 | 0.021 | 0.038 | 0.036 | 0.007 | 0 | -0.05 | 0.068 |
| MIER1 isoform 12 (UniProt Q8N108) | -0.041 | -0.067 | -0.015 | -0.04 | -0.023 | -0.039 | -0.001 | 0.014 | 0.011 | -0.066 |
| MFN2 (UniProt O95140) | 0.04 | -0.112 | 0.016 | 0 | -0.043 | -0.438 (active) | 0.01 | -0.006 | 0.027 | -0.058 |
| IPO7 (UniProt O95373) | 0.053 | -0.094 | 0.014 | -0.103 | -0.087 | -0.111 | 0 | -0.014 | -0.008 | -0.006 |
| IMMT isoform 4 (UniProt Q16891) | -0.008 | -0.122 | -0.007 | -0.082 | -0.049 | -0.146 | -0.005 | 0.013 | -0.047 | 0.005 |
| MCL1 (UniProt Q07820) | -0.092 | 0.029 | 0.093 | 0.145 | -0.12 | -0.442 (active) | -0.18 | 0.055 | -0.249 | -0.026 |
| MAPK9 (UniProt P45984) | -0.004 | -0.01 | -0.022 | -0.062 | -0.072 | 0.043 | 0.009 | 0.001 | -0.039 | 0.075 |
| ILKAP (UniProt Q9H0C8) | 0 | -0.016 | 0.03 | -0.06 | -0.13 | 0.113 | 0.032 | -0.056 | -0.029 | -0.035 |
| LIAS (UniProt O43766) | -0.131 | -0.049 | -0.097 | -0.032 | -0.041 | 0.132 | 0.014 | 0.036 | -0.051 | 0.078 |
| LIMA1 isoform 4 (UniProt Q9UHB6) | -0.044 | 0.178 | 0.021 | 0.008 | -0.028 | 0.171 | 0.077 | 0.11 | -0.126 | -0.1 |
| INPP1 (UniProt P49441) | -0.086 | -0.019 | 0.048 | -0.123 | -0.056 | 0.101 | -0.031 | 0.03 | -0.049 | -0.116 |
| MAP4K5 (UniProt Q9Y4K4) | 0.01 | -0.083 | 0.021 | 0.067 | 0.134 | 0.224 | -0.011 | 0.011 | 0.15 | 0.012 |
| MAPK12 (UniProt P53778) | 0.066 | -0.062 | 0.026 | -0.072 | -0.115 | 0.084 | -0.269 | 0.093 | -0.056 | 0.062 |
| LMF2 (UniProt Q9BU23) | -0.041 | -0.011 | -0.027 | -0.02 | -0.025 | -0.014 | 0.013 | -0.021 | 0.062 | -0.095 |
| MAP3K7 (UniProt O43318) | 0.105 | 0.026 | -0.074 | -0.03 | 0.084 | 0.065 | 0.016 | -0.054 | -0.058 | 0.088 |
| LNPEP (UniProt Q9UIQ6) | 0.001 | -0.014 | -0.03 | -0.014 | -0.01 | 0.016 | 0.01 | 0.058 | 0.003 | 0.04 |
| KEL (UniProt P23276) | -0.042 | 0.034 | -0.043 | 0.055 | 0.177 | -0.015 | 0.07 | 0.176 | -0.078 | 0.194 |
| MAP2K7 isoform 4 (UniProt O14733) | -0.018 | -0.029 | -0.042 | -0.003 | -0.029 | 0.019 | -0.027 | 0.048 | -0.016 | 0.137 |
| ME2 (UniProt P23368) | -0.037 | 0.012 | -0.052 | 0.196 | 0.002 | 0.076 | 0.023 | -0.046 | -0.003 | 0.056 |

Reference: the supplement of paper PMC10849652
